Measured values reported in paper PMC5540273 (PLoS ONE, 2017).

What was measured:
Conditions in all cases: concentration: 1 μM, replicates: in singlicate; n = 1
[1] = system: SGK3
[2] = system: SGK
[3] = system: SIK2
[4] = system: SIK
[5] = system: SLK
[6] = system: T1, SNARK
T1 construct: gene NUAK2

[7] = system: SNRK
[8] = system: SRC
[9] = system: SRMS
[10] = system: SRPK1
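Also: KINOMEscan kinase panel screen.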

| Structure (SMILES) | %Inh [1] | %Inh [2] | %Inh [3] | %Inh [4] | %Inh [5] | %Inh [6] | %Inh [7] | %Inh [8] | %Inh [9] | %Inh [10] |
| --- | --- | --- | --- | --- | --- | --- | --- | --- | --- | --- |
| Nc1ncnc2occ(-c3ccc4c(c3)CCN4C(=O)Cc3cc(F)ccc3F)c12 [GSK2645446] | 1% | 0% | 0% | 0% | 5% | 7% | 0% | 0% | 0% | 16% |
| Cc1ccc(-c2nc(Nc3ccncc3)c3ccccc3n2)s1 [GSK189015] | 47% | 5% | 16% | 0% | 9% | 74% | 3% | 13% | 3% | 38% |
| COc1ccc(CSc2nnc(-c3ccc4nccn4c3)o2)cc1C(F)(F)F | 61% | 8% | 29% | 13% | 14% | 77% | 5% | 7% | 3% | 20% |
| CC(=O)c1c(C)c2cnc(Nc3ccc(N4CCNCC4)cn3)nc2n(C2CCCC2)c1=O | 5% | 0% | 10% | 0% | 0% | 0% | 8% | 0% | 0% | 32% |
| CNc1nc(-c2ccc3c(N)n[nH]c3c2)cc(N2C[C@@H](C(=O)NC3CCCCC3)OC[C@H]2C)n1 [GSK2375584] | 20% | 0% | 0% | 0% | 24% | 30% | 2% | 0% | 0% | 4% |
| CC(C)c1ccc(O)cc1Nc1ccnc2ccc(C(F)(F)F)cc12 [GW482059] | 4% | 7% | 0% | 0% | 9% | 3% | 0% | 14% | 0% | 35% |
| Cc1ccccc1Cn1ccn2c(=O)cc(N3CCOCC3)nc12 [GSK2269905] | 2% | 0% | 0% | 0% | 20% | 0% | 0% | 0% | 0% | 24% |
| O=C1NC(=O)C(c2ccc(Cl)cc2)=C1Nc1cccc(Cl)c1 [SB-317651] | 0% | 0% | 0% | 0% | 14% | 0% | 0% | 2% | 0% | 0% |
| CS(=O)(=O)CCNCc1nc(-c2ccc3ncnc(Nc4ccc(OCc5ccccc5)c(Cl)c4)c3c2)cs1.Cl [GW582764] | 0% | 11% | 0% | 6% | 14% | 0% | 0% | 0% | 0% | 10% |
| Cn1cncc1-c1cc2c(Nc3ccc(OCc4ccccc4)cc3)ncnc2cn1 [GW281179] | 0% | 4% | 0% | 0% | 19% | 0% | 0% | 0% | 0% | 18% |
| COc1cc2ncnc(Nc3cccc(Br)c3)c2cc1OC.Cl [GI230329] | 0% | 22% | 0% | 0% | 65% | 3% | 23% | 20% | 21% | 34% |
| COc1ccc(CSc2nnc(-c3ccc4ncsc4c3)o2)cc1C(F)(F)F | 0% | 2% | 0% | 11% | 15% | 0% | 0% | 3% | 0% | 10% |
| COC(=O)C(NC(=O)NC1CCN(c2ccnc(Nc3ccc(F)cc3)n2)C1)c1ccccc1 (stereo not shown) [GSK1379712] | 2% | 2% | 3% | 0% | 4% | 5% | 0% | 0% | 0% | 0% |
| O=C(Nc1n[nH]c2cc(-c3ccsc3)ccc12)C1CC1 [SB-732932] | 26% | 6% | 0% | 4% | 0% | 29% | 15% | 0% | 13% | 45% |
| FC(F)(F)c1ccccc1-c1cc(-c2c[nH]nc2-c2ccccn2)ccn1 [GW679396] | 1% | 0% | 0% | 0% | 15% | 0% | 0% | 0% | 0% | 3% |
| Cc1ccc(NC(=O)Nc2ccc(Cl)c(C(F)(F)F)c2)cc1-c1ccc(C(=O)Nc2ccncc2)cc1 [GSK1398470] | 4% | 0% | 26% | 41% | 21% | 4% | 56% | 21% | 0% | 30% |

| Structure (SMILES) | %Inh [1] | %Inh [2] | %Inh [3] | %Inh [4] | %Inh [5] | %Inh [6] | %Inh [7] | %Inh [8] | %Inh [9] | %Inh [10] |
| --- | --- | --- | --- | --- | --- | --- | --- | --- | --- | --- |
| O=C1NC(=O)C(c2ccc(Cl)cc2)=C1Nc1ccc(O)cc1 [SB-340867] | 6% | 0% | 0% | 0% | 9% | 0% | 0% | 0% | 0% | 18% |
| O=c1cc(N2CCOCC2)nc2n(Cc3cccc(Cl)c3Cl)c3ccccc3n12 [GSK2299009] | 4% | 31% | 18% | 16% | 39% | 16% | 0% | 0% | 0% | 19% |
| CNCc1ccc2nc(NC(=O)c3ccc(C(C)(C)C)cc3)cn2c1 | 31% | 2% | 4% | 3% | 0% | 34% | 20% | 3% | 0% | 33% |
| Nc1cccc(-c2ccc3c(N)n[nH]c3c2)n1 [GSK2192730] | 34% | 2% | 0% | 0% | 0% | 19% | 0% | 0% | 0% | 33% |
| O=c1cc(N2CCOCC2)nc2n(Cc3ccccc3F)ccn12 [GSK2297428] | 4% | 0% | 0% | 0% | 28% | 0% | 0% | 0% | 0% | 0% |
| Cn1cncc1C(=O)NC1CCN(c2ccnc(Nc3ccc(F)cc3)n2)C1 (stereo not shown) [GSK1379717] | 0% | 14% | 0% | 0% | 0% | 0% | 0% | 0% | 0% | 100% |
| COc1cccc(C2=C(Nc3cc(Cl)c(O)c(Cl)c3)C(=O)NC2=O)c1 [SB-390767] | 0% | 0% | 0% | 0% | 13% | 0% | 0% | 0% | 0% | 11% |
| Fc1ccc(-c2nc[nH]c2-c2ccncc2)cc1 [SB-217360] | 7% | 0% | 0% | 0% | 32% | 0% | 0% | 0% | 34% | 0% |
| CC[C@@H]1CO[C@H](C(=O)Nc2ccccc2)CN1c1cc(-c2ccc3c(N)n[nH]c3c2)nc(NC)n1 [GSK2376236] | 9% | 19% | 0% | 0% | 16% | 26% | 5% | 0% | 0% | 32% |
| COc1ccc(Nc2nccc(N3CCC(NC(=O)C(C)c4ccc(Cl)cc4)CC3)n2)cc1 (stereo not shown) [GSK1379812] | 0% | 0% | 0% | 54% | 28% | 0% | 0% | 10% | 0% | 10% |
| Cc1c(Cn2c(C)c(C)n3c(=O)cc(N4CCOCC4)nc23)cccc1C(F)(F)F [GSK2328680] | 0% | 16% | 0% | 0% | 22% | 0% | 0% | 0% | 0% | 6% |
| Cc1c(Cn2c3ccccc3n3c(=O)cc(N4CCOCC4)nc23)cccc1C(F)(F)F [GSK2306394] | 0% | 15% | 0% | 0% | 5% | 0% | 0% | 1% | 0% | 41% |
| Cc1ccc(NC(=O)Nc2ccccc2F)cc1-c1ccc(C(=O)Nc2ccncc2)cc1 [GSK1398477] | 0% | 0% | 22% | 15% | 34% | 0% | 0% | 27% | 0% | 52% |
| CC(=O)c1cccc(NC(=O)NC2CCN(c3ccnc(Nc4ccc(F)cc4)n3)C2)c1 (stereo not shown) [GSK1379710] | 5% | 18% | 9% | 0% | 2% | 19% | 7% | 0% | 8% | 21% |
| COc1ccc(Nc2nccc(N3CCC(NC(=O)C(C)c4ccc(Cl)cc4)C3)n2)cc1 (stereo not shown) [GSK1379735] | 0% | 10% | 13% | 0% | 33% | 0% | 48% | 0% | 2% | 39% |
